Compound activity deposited in PubChem by Broad Institute.
The sample as a whole holds a higher share of hits than the screen did.
EZH2 inh: EZH2/PRC2 methyltransferase inhibitors, primary screen, biochemical, DELFIA time-resolved fluorescence, single point; inhibition, % at 12.5 µM; 57,000 tested, 0.35% active; PRC2 H3K27 methylation, DELFIA TRF, 1 h; Histone-lysine N-methyltransferase EZH2 (Homo sapiens), Q15910;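 active = mean inhibition of replicates at least 50% and every single replicate also reaching 50%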;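 note: dimethyl H3K27 on biotinylated H3 21-44 peptide detected by antibody; plate controls were median neutral control wells for no effect and median positive control wells for full effect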
Target sequence (Q15910 whole entry, looked up): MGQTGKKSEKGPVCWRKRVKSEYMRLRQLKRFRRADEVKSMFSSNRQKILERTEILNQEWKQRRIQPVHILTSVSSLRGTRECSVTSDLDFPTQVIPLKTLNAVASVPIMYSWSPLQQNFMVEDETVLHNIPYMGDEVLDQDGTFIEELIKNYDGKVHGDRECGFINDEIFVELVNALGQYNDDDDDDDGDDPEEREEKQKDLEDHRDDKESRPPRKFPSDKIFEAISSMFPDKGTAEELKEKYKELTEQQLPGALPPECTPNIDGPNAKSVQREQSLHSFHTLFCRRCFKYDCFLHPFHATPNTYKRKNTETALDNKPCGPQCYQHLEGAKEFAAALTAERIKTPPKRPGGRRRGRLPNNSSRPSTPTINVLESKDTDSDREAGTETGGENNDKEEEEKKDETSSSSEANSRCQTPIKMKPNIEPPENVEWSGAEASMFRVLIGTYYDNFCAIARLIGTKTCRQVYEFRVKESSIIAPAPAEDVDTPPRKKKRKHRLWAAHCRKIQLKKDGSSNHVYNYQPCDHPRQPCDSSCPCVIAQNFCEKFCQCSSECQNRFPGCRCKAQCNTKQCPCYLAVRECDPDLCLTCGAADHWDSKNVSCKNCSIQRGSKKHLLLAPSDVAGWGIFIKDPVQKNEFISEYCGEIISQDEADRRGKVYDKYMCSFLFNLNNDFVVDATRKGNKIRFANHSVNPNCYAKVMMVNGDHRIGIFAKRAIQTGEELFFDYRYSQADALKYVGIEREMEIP
Numbers without * were called inactive.

SMILES	EZH2 inh
C=CCN1Cc2ccccc2[C@@H]2OC(c3ccc(OCCCO)cc3)=N[C@]2(CCC(=O)OC(C)(C)C)C1=O	12.0
Cc1cccc(-n2c(N)cc(=O)nc2SCC(=O)Nc2ccccc2C#N)c1	-7.0
CCCC(=O)Nc1ccc2c(c1)OC[C@@H](C)N(Cc1ccncc1)C[C@@H](C)[C@H](OC)CN(C)C2=O	-5.0
CC1CC(=O)[C@]2(C)CC[C@]3(C)C(C(=O)C(O)C4[C@@]5(C)CC[C@H](O)C(C)(C(=O)O)C5CC[C@]43C)C2C1C (some centres not stated)	70.5*
COc1cc2c(c(O)c1OC)C(=O)CC(c1ccc(O)cc1)O2 (configuration not stated)	10.6
COc1ccc(NC(=O)N(C)C[C@@H]2Oc3ncc(-c4ccc(C#N)cc4)cc3C(=O)N([C@H](C)CO)C[C@@H]2C)cc1	-4.3
CN1CCN(C(=O)C[C@@H]2C=C[C@H](NC(=O)c3ccc4c(c3)OCO4)[C@H](CO)O2)CC1	-6.3
CO[C@@H]1CN(C)C(=O)c2cc(NC(=O)C3CCCC3)ccc2OC[C@@H](C)NC[C@H]1C	11.0
C=C[C@H]1[C@H](O[C@@H]2O[C@H](CO)[C@@H](O)[C@H](O)[C@H]2O)OC=C(C(=O)OC)[C@H]1C[C@@H]1N[C@H](C(=O)O)Cc2c1[nH]c1ccccc21	97.5*
Cc1cc(Oc2ccccc2)nc(SCC(=O)Nc2ccc(Cl)cc2Cl)n1	19.3
Cc1ccc(C(=O)COc2cccc(NC(=O)c3ccc(Br)cc3)c2)cc1C	-3.3
O=C1O[C@@H](c2ccccc2)[C@@H](c2ccccc2)N2[C@@H](c3ccccc3OCCO)[C@]3(C(=O)Nc4ccc(C#CC5(O)CCCCCC5)cc43)[C@@H](C(=O)O)[C@H]12	72.8*
O=C(NO)c1cccc(C(=O)N/N=C/c2ccc(O)c3ccccc23)c1	-3.2
CCC(=O)Nc1ccc2c(c1)OC[C@@H](C)N(Cc1ccccc1F)C[C@H](C)[C@H](OC)CN(C)C2=O	-19.2
N#Cc1c(-c2ccccc2)nc(SCC(=O)Nc2ccc(Oc3ccccc3)cc2)[nH]c1=O	87.5*
COc1cc(O)c(C(=O)/C=C/c2ccc(OC)c(OC)c2)c(OC)c1	8.6
Cc1ccc(F)c(NC(=O)CSc2nnc(C)s2)c1	5.7
CCCN1C[C@@H](C)[C@H](OC)CN(C)C(=O)c2ccc(NS(=O)(=O)c3ccccc3)cc2OC[C@@H]1C	13.4
[N-]=[N+]=NCc1ccccc1C[C@]1(C(=O)NCC(O)CO)N=C(c2ccc(OCCCO)cc2)O[C@H]1c1ccccc1 (some centres not stated)	-3.0
CCCNC(=O)Nc1ccc2c(c1)OC[C@H](C)N(Cc1ccncc1)C[C@@H](C)[C@H](OC)CN(C)C2=O	8.5
O=C(N[C@@H]1CC[C@H](CCNC(=O)c2cnccn2)O[C@H]1CO)c1ccc2c(c1)OCO2	1.7
COc1cc(/C=C/C(=O)O[C@@H]2C[C@@](O)(C(=O)O)C[C@@H](O)[C@@H]2O)ccc1O	89.8*
CC(CC[C@]1(C)C2CCC=C(CO)[C@]2(C)CC[C@H]1C)CC(=O)O (some centres not stated)	14.6
C[C@H](NC(=O)C[C@H]1C[C@H]2c3cc(NC(=O)NC4CCCCC4)ccc3O[C@H]2[C@@H](CO)O1)c1ccccc1	0.3
COC(=O)C1=CO[C@@H](O[C@@H]2O[C@H](CO)[C@@H](O)[C@H](O)[C@H]2O)[C@H]2[C@@H]1[C@H](OC(=O)/C=C/c1ccc(O)cc1)C[C@]2(C)OC(C)=O	3.4
SMILES	EZH2 inh
COC(=O)c1sccc1NC(=O)c1cc(-c2cccnc2)nc2ccc(Cl)cc12	6.2
CO[C@@H]1CN(C)C(=O)c2cc(NC(=O)C3CCC3)ccc2OC[C@@H](C)N(C)C[C@H]1C	3.2
C[C@@H]1CN([C@H](C)CO)C(=O)c2cc(NS(=O)(=O)c3cn(C)cn3)ccc2O[C@@H]1CN(C)Cc1ccccc1	9.7
C[C@H](CO)N1C[C@H](C)[C@H](CN(C)Cc2ccccc2)Oc2cc(C#CC3CC3)ccc2S1(=O)=O	25.9
COC(=O)CN(c1cc(Cl)ccc1OC)S(C)(=O)=O	3.6
O=C(c1cnc2ccccn12)C(F)(F)SCc1c(Cl)cccc1Cl	58.6*
C[C@@H]1CN([C@H](C)CO)S(=O)(=O)c2ccc(C#CC3CC3)cc2O[C@H]1CN(C)Cc1cccc(F)c1	18.5
CC(C)NC(=O)Nc1ccc2c(c1)C(=O)N([C@H](C)CO)C[C@H](C)[C@H](CN(C)C(=O)NC(C)C)OCCCC[C@H](C)O2	1.2
O=C(Nc1ccc(F)cc1)N[C@@H]1CC[C@H](CCn2cc(-c3ccccc3F)nn2)O[C@H]1CO	2.9
Cc1ccc(S(=O)(=O)NCC[C@H]2CC[C@@H](NC(=O)NC(C)C)[C@@H](CO)O2)cc1	-4.2
O=C(CCCCC(=O)N/N=C/c1ccc(O)c(O)c1O)NO	76.0*
C[C@H](CO)N1C[C@H](C)[C@H](CN(C)Cc2cccc(F)c2)Oc2cc(-c3ccccc3)ccc2S1(=O)=O	38.3
Oc1ccc(/C=C/c2cc(O)cc(O)c2)cc1	-7.7
C[C@@H]1O[C@@H](O[C@@H]2[C@@H](O)[C@H](O[C@@H]3[C@@H](O)[C@@H](O)[C@H](O[C@H]4[C@H](OC(=O)[C@]56CCC(C)(C)C[C@H]5C5=CCC7[C@@]8(C)C[C@H](O)[C@H](O[C@@H]9O[C@H](C(=O)O)[C@@H](O)[C@H](O)[C@H]9O)[C@@](C)(CO)C8[C@H](O)C[C@@]7(C)[C@]5(C)C[C@H]6O)O[C@@H](CO)[C@@H]4O)O[C@H]3C)OC[C@H]2O)[C@H](O)[C@H](O)[C@H]1O (some centres not stated)	98.9*
O=C(O)CCCCCCC(=O)N/N=C/c1ccc(F)cc1	7.2
O=S(=O)(Nc1ncccn1)c1ccc(NC(=S)Nc2ccc3c(c2)CCC3)cc1	-4.2
CN(C)S(=O)(=O)N(CC(=O)O)c1ccccc1	15.9
COc1ccc(OCC(=O)Nc2sc3c(c2C#N)CCC3)cc1	13.5
O=C(NO)c1cccc(C(=O)N/N=C/c2cc(Br)ccc2O)c1	8.4
C[C@H](CO)N1C[C@H](C)[C@H](CN(C)Cc2cccc(F)c2)Oc2cc(C#CC3CC3)ccc2S1(=O)=O	84.0*
CO[C@@H]1CN(C)C(=O)c2cc(NC(=O)Nc3ccccc3F)ccc2OC[C@H](C)N(C)C[C@@H]1C	2.4
Cc1cc(C)nc(SCC(O)COc2ccc(Cl)cc2)n1 (configuration not stated)	3.7
O=C(CCCCCCC(=O)Nc1ccccc1O)N/N=C/c1ccc(N(c2ccccc2)c2ccccc2)cc1	15.0
Cc1cc(N)n(-c2ccc(Oc3ccccc3)cc2S(=O)(=O)O)n1	10.1
C[C@@H]1O[C@@H](Oc2ccc(C3Oc4cc(O)cc(O)c4C(=O)C3O)cc2O)[C@H](O)[C@H](O)[C@H]1O (some centres not stated)	97.4*
SMILES	EZH2 inh
O=C(CSc1n[nH]c(-c2ccc(Cl)cc2Cl)n1)Nc1cccc(C(F)(F)F)c1	29.1
COc1ccc(C)cc1NC(=O)CNS(=O)(=O)c1ccc(C)cc1	-1.3
CO[C@@H]1CN(C)C(=O)c2ccc(NC(=O)C3CCCC3)cc2OC[C@@H](C)N(C(=O)CC2CC2)C[C@H]1C	-1.1
CN(C)c1ccc2c(c1)[C@@H]1C[C@@H](CC(=O)NCc3cccc(F)c3)O[C@H](CO)[C@@H]1O2	-0.6
CO[C@H](CN(C)S(=O)(=O)c1ccc(F)cc1)[C@@H](C)CN(C(=O)Nc1ccccc1F)[C@@H](C)CO	12.2
C[C@@H]1CN([C@H](C)CO)C(=O)c2cccc(NS(=O)(=O)c3ccc(Cl)cc3)c2O[C@@H]1CN(C)C(=O)Nc1ccc(F)cc1	4.1
CC1=CC(=O)OC1(O)CCC(C)CC(=O)O (configuration not stated)	100.1*
COc1cccc(-c2nc(SCC(=O)Nc3cccc(C(F)(F)F)c3)[nH]c(=O)c2C#N)c1	68.3*
